# High-throughput results from PubChem BioAssay.
# This is a sample that favours compounds with a hit; in the whole collection about 11% have one here.
# SW480 rereplic: A quantitative high throughput screen for small molecules that induce DNA re-replication in SW480 colon adenocarcinoma cells; SW480 DNA re-replication, Hoechst DNA content imaging, 48 h; Potency, µM (top dose mostly 46.1 µM), actives largely listed as activators; 340,000 tested, 1.8% active; also: nearly all actives have a fitted effect of over 55% in size
#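 First, 250 cells per well were seeded. Next, compound or vehicle (23 nL) was pinned in, plates sat 48 hr at 37 C. Finally Hoechst was added for 40 min before fluorescence scanning.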
# MCF10A rerep: A quantitative high throughput screen for small molecules that induce DNA re-replication in MCF 10a normal breast cells; MCF 10A DNA re-replication, Hoechst nuclear intensity, 48 h; Potency, µM (doses to about 46.1 µM), hits mostly activators; 350,000 tested, 2.9% active; also: nearly all actives have a fitted effect of over 50% in size
# RORg inh: qHTS for inhibitors of ROR gamma transcriptional activity | Nuclear receptor ROR-gamma (Mus musculus), P51450 | Drosophila S2 Gal4-RORgamma UAS-luciferase reporter, 20 h | Potency, µM (titrated, usually from 53.6 µM), most hits filed as inhibitors | 310,000 tested, 5.4% active | AID 2551, 2010; also: nearly all actives have a fitted effect of over 60% in size
# Target sequence (P51450 whole entry, looked up, the tested form may be a part): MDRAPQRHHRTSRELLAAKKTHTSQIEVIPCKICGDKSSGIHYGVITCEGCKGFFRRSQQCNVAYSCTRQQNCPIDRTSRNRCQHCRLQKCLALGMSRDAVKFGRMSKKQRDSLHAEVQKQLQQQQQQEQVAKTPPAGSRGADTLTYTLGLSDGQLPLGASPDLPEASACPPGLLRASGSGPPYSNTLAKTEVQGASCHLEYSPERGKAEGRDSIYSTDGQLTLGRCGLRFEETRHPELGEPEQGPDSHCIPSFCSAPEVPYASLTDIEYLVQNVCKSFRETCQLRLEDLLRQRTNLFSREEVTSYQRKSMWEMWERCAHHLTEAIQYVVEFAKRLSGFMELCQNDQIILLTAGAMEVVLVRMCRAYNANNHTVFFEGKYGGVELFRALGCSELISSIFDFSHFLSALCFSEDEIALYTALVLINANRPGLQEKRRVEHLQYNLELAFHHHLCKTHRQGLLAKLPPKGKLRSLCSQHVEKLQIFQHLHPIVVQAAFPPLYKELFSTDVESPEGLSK
#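 Luciferase reporter read in Schneider cells carrying Gal4-RORγ (mouse) and UAS-Photinus luciferase; cells given compound 1 h before 700 uM copper sulfate induction, then incubated 20 h at ambient temperature.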
# Gal4-VP16 FLuc: VP16 counterscreen qHTS for inhibitors of ROR gamma transcriptional activity; Drosophila S2 Gal4-VP16 UAS-luciferase, luminescence, 20 h; Potency, µM (top dose mostly 53.6 µM), hits mostly inhibitors; 310,000 tested, 3.5% active; AID 2546, 2010;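 also: Gal4-VP16 expression switched on by copper sulfate through the metallothionein promoter; nearly all actives have a fitted effect of over 50% in size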
# IL1B secr inh: qHTS for Inhibitors of Inflammasome Signaling: IL-1-beta AlphaLISA Primary Screen | activity change, % at 57.5 µM | THP-1 LPS/ATP IL-1B secretion, AlphaLISA, 16 h; active compounds read low | 360,000 tested, 4.7% active; in the data active = activity change below about -50%; inconclusive = mostly about -30% to -49%
#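 THP-1 cells pretreated 1 hr with compounds (up to 57.5 uM final), then stimulated with LPS (250 ng/mL final) plus ATP (1.25 mM final); secreted IL-1B measured by AlphaLISA after 16 hr, decreased signal indicating inhibition.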
# Hits are given with their value; . = inactive; ? = inconclusive; / = no result shown; [ ] = dose if it differs, or a comment. Unless noted, calls follow the shape of the dose curve; as a rule, active = well fitted curve in the direction sought with a large enough effect; inconclusive = small, poorly fitted or top-dose-only effect, or another doubt; inactive = no such curve, though single readings can be large; an effect the other way counts as inactive or inconclusive.
SMILES,SW480 rereplic,MCF10A rerep,RORg inh,Gal4-VP16 FLuc,IL1B secr inh
CCc1oc2ccccc2c1C(=O)CCN1CCCCC1,.,9.2µM,.,.,?
COC(=O)N1C(=O)[C@@](c2ccc(OC)cc2)(C(C)C)N1C(=O)OC,20.6µM,?,.,.,-101.4
N#CCC(=O)NNC(=S)Nc1ccccc1C(F)(F)F,.,?,11.2µM,?,.
Cc1cc2c(C)cc(=O)oc2c2c1NCCC2,?,12.6µM,.,.,?
CCOC(=O)C1=CNS(=O)(=O)NC1c1ccc(C[C@H](NC(=O)CNC(=O)CCc2ccccc2)C(N)=O)cc1 (some centres undefined),.,.,/,/,.
CC1Cc2ccccc2N1C(=O)Cn1c(=O)oc2cc(S(=O)(=O)NC3CCCC3)ccc21 (centres undefined),.,.,.,.,-52.4
Cc1ccc2nc(N/N=C\c3ccc([N+](=O)[O-])o3)nc(-c3ccccc3)c2c1,?,?,10µM,.,-59
CCc1ccc(OCC(=O)Nc2ccncc2)c(Br)c1,?,?,.,?,.
COc1ccc(NC(=O)CCC2COc3ccccc3O2)c(OC)c1 (centres undefined),.,.,.,.,.
CCOC(=O)c1ccc(S(=O)(=O)N2CCN(C(=O)c3cc(=O)c4ccccc4o3)CC2)cc1,.,.,.,.,-116
Cc1ccc(C(=O)CCC(=O)OCC(=O)NNC(=O)c2ccc([N+](=O)[O-])cc2)cc1,.,.,/,/,.
CC(=O)/C(=N\Nc1ccc(Cl)cc1)Sc1nnc(-c2ccccc2)n1-c1ccccc1,.,?,6.3µM,6.3µM,.
O=[N+]([O-])c1ccc(/C=N/NC(=S)Nc2ccccc2F)o1,.,.,7.1µM,7.9µM,.
O=C(Nc1ccc(F)cc1)Nc1nnc(COc2ccccc2F)s1,.,?,.,.,-166
CCCCC[C@@H](/C=C/C1C(=O)C=C[C@H]1C/C=C\CCCC(=O)OC)OC(C)=O (some centres undefined),.[9.22 µM],18µM,/,/,-101
Nc1nonc1-c1nc2ccccc2n1CC(=O)Nc1ccccc1,12µM,.,.,.,.
O=C(COc1ccc2c(c1)oc(=O)c1ccccc12)NC(Cc1ccc(Cl)cc1)C(=O)O (centres undefined),.,.,.,.,.
CC(=O)Oc1cc(O)c2c(c1)OC(c1ccc(OC(C)=O)c(OC(C)=O)c1)C(OC(C)=O)C2=O (centres undefined),.,.,.,.,.
CCN(CC)c1ccc(NC(=O)c2ccco2)cc1,.,.,?,?,.
Cc1ccc(NC(=O)NCC2CCN(Cc3cc(C)ccc3Cl)CC2)c(C)c1,.,.,.,.,.
COc1ccc(-n2cc(-c3ccc(C)cc3)[n+]3c2SCC3)cc1,.,?,.,7.9µM,-94
CCN(CC)c1ccc(NC(=S)NC(=O)c2ccco2)cc1,.,.,3.98µM,15.8µM,.
Cc1cccc(CNc2ccnc(-c3ccccc3CN(C)C)n2)c1,/,/,.,.,/
O=[N+]([O-])c1cccc(OCCCN2CCC(Cc3ccccc3)CC2)c1,.,.,/,/,-73.4
Cc1ccc(C)c(-c2ccc(=O)n(Cc3ccc(F)cc3Cl)n2)c1,.,?,.,.,-75
SMILES,SW480 rereplic,MCF10A rerep,RORg inh,Gal4-VP16 FLuc,IL1B secr inh
CCNc1nc(NCC)nc(Oc2ccc(C(=O)OC)cc2)n1,?,.,.,.,.
CCOC(=O)c1c(S(=O)(=O)NCC(=O)N2CCN(c3ccccc3)CC2)c(C)n(C)c1C,.,.,.,.,?
C=CC(=O)N(CCC)C(c1ccccc1)c1ccccc1OC (centres undefined),.,?,/,/,.
CCOC(=O)C1=C(C)NC(=S)N(C(C)=O)C1c1ccc(Cl)cc1 (centres undefined),.,.,7.9µM,18µM,.
COCC(=O)N[C@H]1CC[C@@H](CC(=O)NCc2ccccc2OC)O[C@@H]1CO,/,/,/,/,.
CCOC(=O)C1CCN(C(=O)C2CCN(c3ncnc4c3nc3n4CCCCC3)CC2)CC1,.,.,.,.,.
COc1ccc(OC)c(N/C(=N/C(=S)Nc2ccccc2)Nc2nc(C)cc(C)n2)c1,.,.,?,0.71µM,.
Cc1cc(OCC(=O)NNC(=S)NC(=O)c2cccs2)ccc1Cl,.,.,7.9µM,?,.
COC(C/C=C/C(=O)COCc1ccccc1)OC,?,?,?,?,-87
CC(C)C(=O)NC(=S)Nc1ccc(S(=O)(=O)N(C)C)cc1,.,.,?,?,.
Cc1ccc(C(=O)Cc2ccccc2)c(O)c1,.,.,/,/,.
CCN(CC)CCNC(Cc1ccccc1)c1cccc(OC)c1 (centres undefined),?,?,/,/,.
O=C(N/N=C/c1ccco1)c1ccc2nc[nH]c2c1,.,.,.,.,.
O=c1cccc(-c2cccc3ccccc23)o1,/,/,/,/,.
O=C(NCCN1CCOCC1)C1CC(=O)N(c2cccc(C(F)(F)F)c2)C1 (centres undefined),.,.,/,/,.
Cc1ccc(NC(=O)CN(C)C(=O)c2cccc(S(=O)(=O)N3CCc4ccccc43)c2)cc1,.,.,/,/,.
CCNc1oc(/C=C/c2ccc(OCC)cc2)nc1C#N,3.3µM,2.6µM,.,.,.
O=Cc1sc(=O)n(Cc2cccc(C(=O)O)c2)c1Cl,.,29µM,.,?,.
COc1ccc(NC(=O)c2cccc3c2C(=O)c2ccc(-c4cnc(OC)nc4)cc2S3(=O)=O)cc1,.,.,/,/,.
Cc1ccccc1CN1C(=O)c2ccccc2S1(=O)=O,.,23.1µM,.,.,.
Cc1ccc(S(=O)(=O)N2CCN(C(=O)COC(=O)C3CCC3)CC2)cc1,6.5µM,.,/,/,.
O=C(CN1C(=O)C2CCCCC2C1=O)Nc1nc(-c2ccccn2)cs1 (centres undefined),?,?,?,.,.
Cc1ccccc1OCC(=O)N/N=C/c1cn(Cc2ccccc2)c2ccccc12,.,?,17.8µM,?,.
CCCCCCCc1ccc(-c2ccc(O)cc2)nc1,.,?,?,?,?
CC1=NC(=O)C(N=Nc2ccccc2)N1c1ccccc1 (centres undefined),.,.,.,?,.
SMILES,SW480 rereplic,MCF10A rerep,RORg inh,Gal4-VP16 FLuc,IL1B secr inh
Cc1ccc(N(CC(=O)NCc2ccccc2)C(=O)c2csnn2)cc1,.,.,.,.,.
OC(CNCc1ccccc1F)COc1cccc2ccccc12 (centres undefined),21µM,?,.,.,-70
Cc1ccc(C)n1-c1cccc(S(=O)(=O)N2CCOCC2)c1,?,18µM,.,.[10 µM],?
O=C(Nc1nccs1)c1ccc(COc2c(F)c(F)cc(F)c2F)o1,.,.,/,/,.
CCN(CC)CCCn1c(-c2ccccc2)nc2c(NCc3ccccc3)nc(C)nc21,/,/,.,.,/
N#C/C(=C\c1cccnc1)C(=O)Nc1ccccc1[N+](=O)[O-],.,.,.,.,.
OC(c1ccccc1)(c1ccccc1)C1CCN(CCCOc2cccc(OC(F)(F)F)c2)CC1,/,/,/,/,-51
CCCc1cc(=O)[nH]c(Nc2ccc(Cl)cc2)n1,.,.,.,.,-76.1
Cc1cccc(-n2c(-c3ccoc3C)n[nH]c2=S)c1,.,.,8.9µM,?,.
C[C@@H]1CC=C[C@H]2[C@H]1C(=O)N(Cc1ccccc1)[C@H]2c1ccc2ccccc2c1/C=C/c1ccccc1,?,?,.,.,.
CCN1CCN(c2cc(C)c3cc(NC(=O)c4ccc(OC)c(OC)c4)ccc3n2)CC1,?,.,.,.,.
